This excerpt belongs to a sample that is enriched for hits.
Tg IFNy HTS: blocks Toxoplasma gondii growth in the presence of IFN-gamma; Toxoplasma gondii growth in IFN-gamma-treated host cells; hits give low values; activity change, negative = inhibition, % (no concentration beside the values); 69,000 tested, 3.8% active; AID 1259416; in the data active means activity change below about -70%, passing the limit was not always enough;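 further: host cells are HeLa cells infected with Toxoplasma gondii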
Starred values were filed as active, the others as inactive; i = inactive; ! = not active in a repeat.

SMILES	Tg IFNy HTS
OCCn1ccnc1-c1ccc(SC2CCCCC2)o1	-14.7
C[C@@H]1CN([C@H](C)CO)C(=O)c2c(c3ccccc3n2C)-c2ccccc2CO[C@@H]1CN(C)S(=O)(=O)c1ccc([N+](=O)[O-])cc1	-23.8
CCCS(=O)(=O)NCCc1csc(-c2ccc(Cl)cc2)n1	-23.0
Cc1ccc(Nc2nc(Nc3ccc(C)cc3)nc(Sc3nncn3C)n2)cc1	-75.2*
O=C(Nc1cccc(Cl)c1)N[C@@H]1CC[C@@H](CCn2cc(Cc3ccccc3)nn2)O[C@@H]1CO	-73.7*
COc1ccccc1CNc1nc(-c2nnc(-c3ccccc3)o2)nc2ccccc12	-96.0*
CCC1CCCCN1C(=O)CCNc1c(-c2ccccc2OC)nc2cnccn12 (stereo not given)	37.8
CC1(C)CC(=O)c2cc(-c3ccccc3)n(CC(=O)O)c2C1	18.5
CC1CCN(S(=O)(=O)c2ccc3c(c2)CCC(=O)N3CC(=O)NCC2CCCO2)CC1 (stereo not given)	34.8
O=C(Nc1ccccc1-c1ccccc1)c1csnn1	1.7
C=CCn1nc(C)c(-c2cc(C(=O)O)[nH]n2)c1C	-9.6
CCc1ccc2occ(CC(=O)NCc3n[nH]c4c3CCC4)c2c1	3.6
Cc1ccc(C)c(S(=O)(=O)Nc2ccc3c(c2)CCC(=O)N3CC(C)C)c1	-51.7
CCOC(=O)c1cccnc1-c1ccc(-c2ccn[nH]2)cc1	6.5
CCc1ncc(CN2CCN(Cc3cccc(C)c3)CC2)cn1	-42.6
c1ccc(-c2[nH]cnc2-c2cccc(-n3cccn3)c2)cc1	-94.9*
CC(CN1CCc2ccccc2C1)NC(=O)c1cccc2ccnn12 (stereo not given)	-45.5
Cc1ccc2[nH]c(C(=O)O)c(CN3CCC(n4nc(C)cc4C)C3)c2c1 (stereo not given)	60.3
COc1cccc(-c2nc(C)c(-c3ccc(SCc4ccncc4)nn3)s2)c1	1.2
c1nc2ccc(-c3ccc4c(c3)OCO4)cc2[nH]1	8.9
COc1cccc(-c2nnn(CC(=O)NC3CCOc4ccccc43)n2)c1 (stereo not given)	18.6
CCN(CC)CCNc1ccc(CO)c2sc3ccccc3c(=O)c12	-97.0*!
CC(C)CN1C(=O)CCc2cc(NS(=O)(=O)c3ccccc3Cl)ccc21	9.0
CCOC(=O)Nc1ccc2c(c1)NC(=O)CC2c1cc(C(C)C)no1 (stereo not given)	-7.6
O=C(Nc1ccccc1)Nc1ccccc1SCCS(=O)(=O)c1ccc(Cl)cc1	-54.1
SMILES	Tg IFNy HTS
FC(F)(F)Oc1ccc(OCc2n[nH]c(=S)o2)cc1	-35.2
CCCCN1CCC(O)(c2cnc(OC)nc2OC)CC1	-22.5
COc1cc2c(cc1CN1CCN(Cc3ncccc3C)CC1)OCO2	0.6
COCCSc1nnc(NC(=O)COc2ccc3c(c2)OCO3)s1	-83.0*
Fc1cnc(N2CCC[C@]3(C[C@@H](Oc4ncccc4F)CO3)C2)nc1	-2.4
Cc1ncsc1Cn1nc(C2CCNCC2)n(Cc2ccccc2)c1=O	-7.0
COc1ccc(C(=O)N2CCC(C)(C(=O)NCc3ccc(F)cc3F)CC2)cc1	-1.0
O=C(Nc1ccc(F)cc1)N1CCCn2nnc(CN3CCCCC3)c2C1	11.7
Cc1cnn(CC(=O)Nc2cccc(CCc3ccncc3)c2)c1	13.3
Cc1cc(Nc2ccccn2)cc(C2CCCN(C(=O)c3n[nH]c4c3CCCCCC4)C2)n1 (stereo not given)	-85.6*
O=C(Nc1ccc2c(c1)CCC2)C1CC(=O)N(CCc2c[nH]c3ccc(Cl)cc23)C1 (stereo not given)	-111.3*
COc1ccc(-n2ccnc2-c2ccc(Sc3nncn3C)o2)cn1	0.2
O=C(c1ccco1)N1CCN(C(=O)c2cc3cccnc3n(Cc3ccc(F)cc3)c2=O)CC1	-15.5
COc1ccc(-c2ccc3ncc4c(c3c2)n(-c2ccc(N3CCNCC3)c(C(F)(F)F)c2)c(=O)n4C)cn1	-89.7*
Cc1cccc(NC(=O)C(=O)NCCc2sc(-c3ccccc3)nc2C)c1	-35.9
COc1ccccc1N1CC(NC(=O)C2(c3cc(C)cc(C)c3)CCOCC2)CC1=O (stereo not given)	-2.0
CO[C@H]1CC(O[C@@H]2/C(C)=C/C[C@@H]3C[C@@H](C[C@]4(C=C[C@H](C)[C@@H](C5CCCCC5)O4)O3)OC(=O)[C@@H]3C=C(C)[C@@H](O)[C@H]4OC/C(=C\C=C\[C@@H]2C)[C@]43O)O[C@@H](C)C1O[C@H]1C[C@H](OC)[C@@H](O)[C@H](C)O1 (stereo not given in full)	-73.2*
CC(=O)Nc1ccc(Cl)c(C(=O)NCCCc2csc(N)n2)c1	-41.0
CCn1ncnc1CN1CCCC(c2n[nH]c(=O)n2-c2ccccc2)C1 (stereo not given)	-19.4
C=CCN1CCN(C)C2(CCN(C(=O)c3cnccn3)CC2)C1=O	1.8
Cc1ccc(-c2nnc(-c3nc(NCCN4CCCC4)c4ccccc4n3)o2)cc1	-68.7
Cc1ccc(F)cc1-n1c(-c2ccn[nH]2)n[nH]c1=O	7.6
CC(C)C(=O)N1CCC2(Cc3ccccc3NC2=O)C1 (stereo not given)	152.3
C=CCN1CC2(CCN(Cc3cccnc3OC)CC2)OCC1=O	-0.9
O=C(Nc1cccc(C(F)(F)F)c1)N1CCSCC1	-28.8
SMILES	Tg IFNy HTS
CCCCCCCCCCC[C@@H](C[C@@H]1OC(=O)[C@H]1CCCCCC)OC(=O)[C@H](CC(C)C)NC=O	-82.3*
C[C@H](CO)N1C[C@H](C)[C@@H](CN(C)C(=O)Nc2cccc(C(F)(F)F)c2)OCc2ccccc2-c2ccccc2C1=O	-36.1
CNC(=O)c1ccc(-c2nc(CN3CCN(S(=O)(=O)c4c(C)cc(C)cc4C)CC3)c(C)o2)cc1	-96.4*
CC(C)(C)[S@](=O)N1Cc2cc(C(=O)NC3CCC3)nc(-c3cccc(Br)c3)c2[C@@H]1CCO	-74.9*
CCn1c(SCc2nc(-c3cccc(C)c3)oc2C)nc2c(=O)[nH]cnc21	93.4
O=C(Nc1ccn(Cc2ccc(Cl)cc2Cl)n1)c1ccco1	-46.3
CC(C)N1CCC2(CC1)CN(S(=O)(=O)c1cccc(F)c1)Cc1ccccc12	-14.8
Cc1ccc2c(n1)N(CCN(C)C)CCN(C(=O)N1CCOCC1)C2	5.6
CCOC(=O)c1[nH]c(C)c(CN2CC3CCCN3C[C@@H]2C)c1C (stereo not given in full)	-18.3
CCN1c2ccc(C)cc2C(=O)NC12CCN(C(=O)c1ccc(OC)c(OC)c1)CC2	3.1
COc1ccc(C(=O)c2sc(=S)n(-c3ccccc3)c2N)cc1	325.3
COCCN1C(=O)CCc2cc(NS(=O)(=O)c3ccccc3)ccc21	-27.2
CCc1cnc(N2CCC(Cc3nnc(SC)n3C)CC2)nc1	2.2
Cc1nc2ncc(-c3cc(NCc4ccccn4)nc4[nH]ccc34)cc2[nH]1	-1.0
Cc1ccc2[nH]cc(CCN3CC(C(=O)Nc4ccc(C)c(C)c4)CC3=O)c2c1 (stereo not given)	-27.9
Cc1noc(C)c1CN1CCC2(CC1)CCN(c1ncccn1)C2	-4.3
CN(Cc1ccccc1CN1CCCC1)C(=O)c1c[nH]c(=O)[nH]1	10.2
Cc1cc(C)n(CC(C)NC(=O)c2cccc(NCc3cccnc3)c2C)n1 (stereo not given)	41.8
CCOC(=O)c1nc(NCCc2ccc(C)cc2)c2ccccc2n1	-72.5*
COCCN1CCc2nc(-c3cnn(C)c3)nc(NC3CC3)c2C1	78.2
